B-score and outcome data for 57 compounds are collected here from PubChem BioAssay AID488977 (Johns Hopkins Ion Channel Center, 2010).

Molecules are shown by their SMILES. Hit rate of the full screen: of about 310,000 compounds, about 1,500 (0.48%) were called active.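 How the source made its calls: active means initial fluorescence not abnormally high and integrated response B-score, plate-corrected, over 3 SD above library mean; inactive means the rest.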 The full list was thinned out, with actives kept by preference. Some structures have more than one record in an assay (separate samples or runs), and their calls can disagree.

The test deals with High affinity choline transporter 1 (Homo sapiens) (UniProt Q9GZV3). As to the kind of experiment: CHT positive allosteric modulators, primary screen, cell-based, membrane potential dye, choline EC20 (AID 488977). As to conditions: CHT-expressing cells, at 10 µM, LV-AA mutant CHT in HEK293 cells; stronger effect = higher value.
Sequence of High affinity choline transporter 1 (Homo sapiens) (Q9GZV3 whole entry, looked up): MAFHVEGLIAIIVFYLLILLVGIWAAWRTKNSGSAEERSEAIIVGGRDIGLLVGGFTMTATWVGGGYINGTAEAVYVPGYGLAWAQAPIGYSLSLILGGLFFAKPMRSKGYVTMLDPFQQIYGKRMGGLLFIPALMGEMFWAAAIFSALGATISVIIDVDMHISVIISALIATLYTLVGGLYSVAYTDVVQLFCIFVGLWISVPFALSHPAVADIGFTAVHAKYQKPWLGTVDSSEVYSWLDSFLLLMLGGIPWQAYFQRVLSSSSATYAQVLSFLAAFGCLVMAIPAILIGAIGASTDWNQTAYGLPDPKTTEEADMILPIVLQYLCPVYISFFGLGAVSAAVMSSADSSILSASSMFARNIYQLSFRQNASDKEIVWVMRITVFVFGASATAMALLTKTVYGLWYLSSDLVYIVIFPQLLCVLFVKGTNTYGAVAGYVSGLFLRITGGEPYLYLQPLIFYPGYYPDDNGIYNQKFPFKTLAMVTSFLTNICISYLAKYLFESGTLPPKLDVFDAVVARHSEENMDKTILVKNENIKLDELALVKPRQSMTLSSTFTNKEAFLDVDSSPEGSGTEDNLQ
Regarding `COC(=O)c1sc(C(F)(F)F)c(-c2ccccc2)c1S(=O)(=O)N(C)C`, the B-score was 9.76 (active).
For the compound `Cc1ccc(N2CC(C(=O)N3CCC4(CC3)CC(=O)c3ccccc3O4)CC2=O)cc1C` (stereo not drawn), the B-score entry was “inactive”.
On to `OCCCNc1nc(-c2ccccc2)c2cc(Cl)ccc2n1`, for which the B-score result was “inactive”.
Turning to `CCCCCCCCCCOC(=O)Cn1c(COc2ccc(C)cc2)[n+](C)c2ccccc21`, the B-score is 9.75 (active).
For `Cc1cc(Br)ccc1NC(=O)CN(C)C(=O)CN1C(=O)NC2(CCCC2)C1=O`, the B-score result is “inactive”.
As to `O=C(Nc1ccc2nc3n(c(=O)c2c1)CCCC3)c1ccc(Cl)nc1`, the B-score result was “inactive”.
On to `O=C1c2ccccc2S(=O)(=O)N1CC(O)Cn1c2ccccc2c2ccccc21` (stereo not drawn), for which the B-score result was “inactive”.
The same measure, in the same setting: in the case of `O=S(=O)(O)Oc1c[nH]c2ccccc12` it was “inactive”.
As for `COC(=O)c1ccc(SCc2ccccc2)nc1`, the B-score entry is “inactive”.
The same measure, in the same setting: then `COc1ccc2oc(C(=O)OCC(=O)N(CC(C)C)c3c(N)n(Cc4ccccc4)c(=O)[nH]c3=O)c(C)c2c1`, with “inactive”.
Consider `COc1cc2nc(N3CCN(C(=O)[C@@H]4CCCO4)CC3)nc(N)c2cc1OC`, for which the B-score is 8.15 (active).
Turning to `O=C(Nc1ccccc1N1CCCCC1)c1cccc(F)c1`, the B-score result is “inactive”.
Still for that read-out and setting: then `O=C(Nc1ccc(S(=O)(=O)N2CCCCC2)cc1)C1CCN(C(=O)c2ccc(F)cc2)CC1`, with “inactive”; and `Cn1c(=NC(=O)CSCC(=O)N2CCCCC2)sc2ccccc21`, with “inactive”; and `CCOC(=O)N1CCN(C(=O)c2ccc(S(=O)(=O)Nc3cccc(C(F)(F)F)c3)cc2)CC1`, with “inactive”.
For `Cc1ccc(C)c(OCCC(=O)Nc2cccc(S(=O)(=O)N3CCCC3)c2)c1`, the B-score result is “inactive”.
Take `Cc1ccccc1C(=O)NCC(c1ccco1)N1CCc2ccccc21` (stereo not drawn): the B-score is 7.63 (active).
Regarding `COc1cc2c(cc1O)C(SC)=NC(C)(C)C2`, the B-score result was “inactive”.
Turning to `O=C(NCC(c1ccco1)N1CCc2ccccc21)c1cccc(F)c1` (stereo not drawn), the B-score result is “inactive”.
Take `COC(=O)c1cc2nc(-c3ccccc3)cc(C(F)(F)F)n2n1`: the B-score result was “inactive”.
With `CN(Cc1ccccc1F)C(=O)C(Cc1ccccc1)NC(=O)c1ccccc1` (stereo not drawn), the B-score result is “inactive”.
Regarding `CCc1ccc(Nc2n[n+](-c3ccccc3)c(-c3cccc(Cl)c3Cl)s2)cc1`, the B-score result is “inactive”.
As to `O=Cc1ccc(OCc2cn3ccccc3n2)cc1`, the B-score is 7.07 (active).
As to `Cn1cc[n+](C)c1COc1ccc(C=O)cc1`, the B-score result was “inactive”.
Still for that read-out and setting: then `Cn1cccc1C(=O)NNC(=O)COc1ccc(Br)cc1`, with “inactive”.
On to `CCN1CCN(c2c(Cl)cccc2NC(=O)c2ccc(Br)o2)CC1`, for which the B-score was 8.41 (active).
On to `CCCCCCn1cc(C(=O)O)c(=O)c2cc(F)c(N3CCCCC3)cc21`, for which the B-score entry is “inactive”.
The same measure, in the same setting: in the case of `CCS(=O)(=O)c1cc([N+](=O)[O-])c(Sc2ccccc2N)s1` it was “inactive”; in that of `Cc1sc2ncnc(N3CCC(C(=O)NNC(=O)c4ccc(F)cc4)CC3)c2c1C`, “inactive”.
With `COc1ccccc1C(=O)NC(CCSC)C(=O)N1CCN(C/C=C/c2ccccc2)CC1` (stereo not drawn), the B-score entry is “inactive”.
With `COc1ccc(CCNc2cc(N3CCN(C(=O)c4ccccc4OC)CC3)ccc2[N+](=O)[O-])cc1OC`, the B-score result was “inactive”.
As to `Cc1ccc(C(=O)C[n+]2cc(-c3ccccc3)n3c2CCCCC3)cc1`, the B-score was 7.44 (active) and the compound was classed as inactive.
Consider `Cc1nc(N=C(N)N)nc2c(C)cccc12`, for which the B-score was 7.11 (active).
`COc1cnn(-c2ccc([N+](=O)[O-])cc2)c(=O)c1Cl`: the B-score result was “inactive”.
On to `Cc1onc(-c2ccccc2Cl)c1C(=O)OCc1nnc(-c2ccccc2)o1`, for which the B-score result is “inactive”.
As to `O=C(NCCC1CCCCN1S(=O)(=O)c1ccc(Cl)cc1)C(=O)NCc1ccco1` (stereo not drawn), the B-score result was “inactive”.
The same measure, in the same setting: then `Cc1ccc(S(=O)(=O)N2CCC(C(=O)NCCC3=CCCCC3)CC2)cc1C`, with “inactive”; and `COC(=O)c1cc(OC)c(OC)cc1NC(=O)C1CCCO1` (stereo not drawn), with “inactive”.
Still for that read-out and setting: then `CN1CCN(c2cc3c(cc2F)c(=O)c(C(=O)O)cn3CCF)CC1`, with “inactive”; and `CCCc1cc(=O)oc2c(C)c(OC(C)C(=O)NCC(O)c3ccccc3)ccc12` (stereo not drawn), with “inactive”.
For `Cc1cc(=O)oc2ccc(OCC(=O)O)cc12`, the B-score entry is “inactive”.
As for `O=C(CCC1CCCCC1)Nc1cc(C(F)(F)F)ccc1N1CCOCC1`, the B-score result is “inactive”.
`Cc1cc(=O)oc2cc(OCCC[n+]3ccccc3)ccc12`: the B-score was 8.55 (active).
For the compound `O=C(CCC(=O)c1cccs1)Nc1nc2ccccc2s1`, the B-score entry was “inactive”.
`Cc1ccc(S(=O)(=O)N2CCN(C(=O)Cc3sc(C)nc3-c3ccc(F)cc3)CC2)c(C)c1`: the B-score result is “inactive”.
For `Cc1ccc2nc(NC(=O)CSc3nc(=O)n(CCCN(C)C)c4c3CCC4)sc2c1`, the B-score result is “inactive”.
On to `CN1C(C(=O)NCc2ccco2)CC2Cn3c(nc4ccccc43)C21` (stereo not drawn), for which the B-score result was “inactive”.
Consider `Cc1nc2ccccc2c(=O)n1Cc1ccc([N+](=O)[O-])cc1`, for which the B-score result was “inactive”.
Take `O=C(NCC(c1ccco1)N1CCc2ccccc2C1)c1ccccc1Cl` (stereo not drawn): the B-score entry was “inactive”.
For `CCCCn1c(N)c(N(CCC(C)C)C(=O)c2ccc(COc3ccccc3)o2)c(=O)[nH]c1=O`, the B-score is 12.1 (active).
Take `CCCOc1ccccc1C1CC(=O)Nc2cc3c(cc21)OCO3` (stereo not drawn): the B-score is 7.15 (active).
On the same count and under the same terms, then `Cc1c(NC(=O)C(C)OC(=O)c2c3c(nc4ccccc24)CCC(C)C3)c(=O)n(-c2ccccc2)n1C` (stereo not drawn), with “inactive”; and `CC1=CC(C)(C)N(C(=O)CSc2nccn2C)c2cc(C)ccc21`, with “inactive”.
With `Cc1ccc(-n2c(C)cc(/C=N\NC(=O)CC(=O)NC(C)C)c2C)cc1`, the B-score was 11.1 (active).
Still for that read-out and setting: in the case of `Cc1ccc(-c2c[n+](CC(=O)Nc3ccccc3)c3n2CCC3)cc1` it was “inactive”; in that of `O=C(C[n+]1cc(-c2ccc(Cl)c(Cl)c2)n2c1CCC2)c1cccs1`, “inactive”.
Take `Cc1cc(C)cc(NC(=O)COc2coc(CN3CCN(c4ccccc4)CC3)cc2=O)c1`: the B-score entry is “inactive”.
